The structures appear in SMILES notation. Active and inactive are the calls of the source.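 The calls were made as follows: active = compounds whose cell count with miR-34 switched on is under 0.7 times the count with it off; inactive = the rest.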

The nature of this test: viability loss with induced miR-34 in A549 – imaging, A549 dox-inducible miR-34, nuclei and caspase counts, primary screen (AID 1347080). Also: test concentration not given here. The note with it: A549 miR-34 inducible, Hoechst nuclei count, 48 h.
The mark [1] stands for this setting: stronger effect = lower value, cell number ratio, induced over uninduced.
Where [2] appears, read: measured here: relative caspase fold change +Dox/-Dox.
The mark [3] stands for this setting: measured here: total cells with miR-34 induction, stronger effect = lower value.
Setting [4] is: measured here: total cells without miR-34 induction.

In the case of `CCCCC[C@H](O)/C=C/[C@H]1CC[C@H](O)[C@@H]1C/C=C\CCCC(=O)O`, the fold change under setting [1] is 0.956 (inactive) and the fold change under setting [2] turned out to be 1.76. Also, the cell count under setting [3] worked out at 6120 and the cell count under setting [4] is 6400.

Turning to `CCCCC[C@H](O)/C=C/[C@H]1C2CC(CO2)[C@@H]1C/C=C/CCCC(=O)O` (stereo partly specified), the fold change was 1 (inactive) under setting [1] and 1.25 under setting [2]. In addition, the cell count came to 6110 under setting [3] and 6090 under setting [4].

For the molecule `CCCCc1ccc(N=CNO)c(C)c1`, the fold change by setting is: under setting [1], 1.01 (inactive); under setting [2], 0.762. Further, the cell count reads like this: under setting [3], 6020; under setting [4], 5950.

For `CC/C=C\C/C=C\C/C=C\CCCCCCCC(=O)OCC`, the fold change was 0.898 (inactive) under setting [1] and 0.639 under setting [2]. The molecule also registered a cell count under setting [3] of 5180 and a cell count under setting [4] of 5770.

As to `CCCCC[C@@](C)(O)/C=C/[C@@H]1C(C/C=C\CCCC(=O)O)[C@@H](O)C[C@H]1O` (stereo partly specified), the fold change under setting [1] was 0.939 (inactive) and the fold change under setting [2] stood at 1.76. The cell count under setting [3] was 6110 and the cell count under setting [4] amounted to 6510.

On to `CCCCC/C=C\C/C=C\C/C=C\C/C=C\CCCCNC(=O)c1ccc(O)cc1`, for which the fold change reads like this: under setting [1], 0.937 (inactive); under setting [2], 0.908. The cell count stood at 5740 under setting [3] and 6120 under setting [4].

On to `CCCCCCCCCCCCCCCCOC[C@@H](O)COP(=O)(O)O`, for which the fold change is, setting by setting: under setting [1], 0.944 (inactive); under setting [2], 0.298. The cell count under setting [3] stood at 5730 and the cell count under setting [4] stood at 6070.

On to `CCCCCCCCCCCCCCCCOC[C@H](COP(=O)([O-])OCCCCCC[N+](C)(C)C)OC(C)=O`, for which the fold change is 0.912 (inactive) under setting [1] and 1.73 under setting [2]. In addition, the cell count by setting is: under setting [3], 5260; under setting [4], 5770.

For the molecule `CC1CCN=C(N)C1` (stereo unspecified), the fold change runs as follows: under setting [1], 0.966 (inactive); under setting [2], 0.767. In addition, the cell count under setting [3] came to 6190 and the cell count under setting [4] was 6410.

For `CCCCCCCC/C=C\CCCCCC(=O)OC`, the fold change is, setting by setting: under setting [1], 0.895 (inactive); under setting [2], 0.755. In addition, the cell count reads like this: under setting [3], 5020; under setting [4], 5610.

For `CCC(C)[C@H]1O[C@]2(C=C[C@@H]1C)C[C@@H]1C[C@@H](C/C=C(\C)[C@@H](OC3C[C@H](OC)C(O[C@H]4C[C@H](OC)[C@@H](NC(C)=O)[C@H](C)O4)[C@H](C)O3)[C@@H](C)/C=C/C=C3\CO[C@@H]4[C@H](O)C(C)=C[C@@H](C(=O)O1)[C@]34O)O2` (stereo partly specified), the fold change was 1.03 (inactive) under setting [1] and 0.79 under setting [2]. The cell count is, setting by setting: under setting [3], 4370; under setting [4], 4250.

For `O=C(CCC/C=C\C[C@@H]1[C@@H](/C=C/[C@@H](O)CCc2ccccc2)[C@H](O)C[C@@H]1O)NC(CO)CO`, the fold change under setting [1] was 0.978 (inactive) and the fold change under setting [2] was 1.15. Besides, the cell count was determined as 5210 under setting [3] and 5330 under setting [4].

For `O=C1O/C(=C/Br)CC[C@H]1c1cccc2ccccc12`, the fold change is, setting by setting: under setting [1], 1.14 (inactive); under setting [2], 0.781. The cell count runs as follows: under setting [3], 3970; under setting [4], 3470.

Consider `CCCCCC(=O)CC[C@H]1[C@H](O)CC(=O)[C@@H]1CCCCCCC(=O)O`, for which the fold change is 0.94 (inactive) under setting [1] and 1.43 under setting [2]. Moreover, the cell count by setting is: under setting [3], 5620; under setting [4], 5980.

In the case of `CC(C)[C@H](O)C(=O)O`, the fold change under setting [1] was 0.982 (inactive) and the fold change under setting [2] was 1.05. The cell count reads like this: under setting [3], 5470; under setting [4], 5570.

As for `CS(=O)(=O)NC(=O)CCCCCCCCCC=C(Br)Br`, the fold change under setting [1] was 0.853 (inactive) and the fold change under setting [2] was found to be 1.19. Moreover, the cell count turned out to be 4860 under setting [3] and 5700 under setting [4].

Take `CC/C=C\C/C=C\C/C=C\CCCCCCCC(=O)N[C@@H](Cc1ccc(O)cc1)C(=O)O`: the fold change is 0.852 (inactive) under setting [1] and 2.46 under setting [2]. In addition, the cell count is, setting by setting: under setting [3], 5060; under setting [4], 5940.

For the molecule `CCCCC/C=C\CCCCCCCCCCCCC(=O)O`, the fold change is, setting by setting: under setting [1], 0.9 (inactive); under setting [2], 1.51. Moreover, the cell count under setting [3] was 4990 and the cell count under setting [4] amounted to 5540.

As to `O=C(NCCN1CCC(n2c(=O)[nH]c3cc(Cl)ccc32)CC1)c1ccc(F)cc1`, the fold change under setting [1] is 0.968 (inactive) and the fold change under setting [2] came to 1.46. Besides, the cell count is, setting by setting: under setting [3], 6040; under setting [4], 6240.

As for `CCCCC[C@H](O)/C=C/[C@H]1C(=O)C[C@H](O)[C@@H]1C/C=C\CCCC(=O)NC(CO)CO`, the fold change is 0.913 (inactive) under setting [1] and 1.9 under setting [2]. Further, the cell count by setting is: under setting [3], 5680; under setting [4], 6220.

`CCCCCCCCCCCCCCCCOC[C@H](COP(=O)([O-])OCC[N+](C)(C)C)SC(=O)CCCCCC`: the fold change runs as follows: under setting [1], 0.987 (inactive); under setting [2], 1.56. Also, the cell count amounted to 5880 under setting [3] and 5950 under setting [4].

In the case of `CCCCCCCCC#CCCCCCCCC(=O)c1nc2ncccc2o1`, the fold change was 1.03 (inactive) under setting [1] and 1.11 under setting [2]. This molecule registered a cell count under setting [3] of 6180 and a cell count under setting [4] of 5990.

For the molecule `C#CCOc1ccccc1CCCCCC(=O)O`, the fold change is, setting by setting: under setting [1], 1.11 (inactive); under setting [2], 0.728. This molecule came in with a cell count under setting [3] of 5930 and a cell count under setting [4] of 5330.

For `CCCCC[C@H](O)/C=C/[C@@H]1[C@@H](C/C=C\CCCCOC)[C@@H](O)C[C@H]1O`, the fold change is 0.815 (inactive) under setting [1] and 1.35 under setting [2]. For the same molecule, the cell count reads like this: under setting [3], 5300; under setting [4], 6500.

Take `C=CC[C@@H]1/C=C(\C)C[C@@H](C)C[C@H](OC)[C@H]2O[C@@](O)(C(=O)C(=O)N3CCCC[C@H]3C(=O)O[C@H](/C(C)=C/[C@@H]3CC[C@@H](O)[C@H](OC)C3)[C@H](C)[C@@H](O)CC1=O)[C@H](C)C[C@@H]2OC`: the fold change by setting is: under setting [1], 0.908 (inactive); under setting [2], 0.315. Also, the cell count is, setting by setting: under setting [3], 5040; under setting [4], 5550.

In the case of `CS(=O)(=O)NC(=O)CCC/C=C\C[C@H]1C(=O)C[C@@H](O)[C@@H]1/C=C/[C@@H](O)COc1ccccc1`, the fold change is 0.897 (inactive) under setting [1] and 1.55 under setting [2]. Further, the cell count reads like this: under setting [3], 5660; under setting [4], 6300.

Take `CC(C)CCCC(C)CCCC(C)CCCC(C)CC(=O)O` (stereo unspecified): the fold change is 0.992 (inactive) under setting [1] and 0.832 under setting [2]. For the same molecule, the cell count was 5990 under setting [3] and 6040 under setting [4].

In the case of `CCCCN=C(N)NO`, the fold change under setting [1] was 1.06 (inactive) and the fold change under setting [2] was determined as 1.14. This molecule also had a cell count under setting [3] of 6280 and a cell count under setting [4] of 5930.

In the case of `Clc1ccc(/C=C/c2cc(Cl)cc(Cl)c2)cc1`, the fold change was 1.02 (inactive) under setting [1] and 0.743 under setting [2]. Also, the cell count is 5370 under setting [3] and 5270 under setting [4].
